This note sets out measurements from PubChem BioAssay (NCI).

About 83,000 compounds went through this panel and 20% of them were active in at least one assay; those are over-represented in the sample as a whole.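 Values shown are percent growth following 48 h exposure of cells in 96-well plates to a single concentration of compound; below 10 was considered active.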 A number with no mark means an inactive call. Calls of active or inactive are those of the source.

This assay deals with UACC-257 melanoma. Kind of assay: NCI-60 one-dose screen, 48 h (100 = growth as untreated, 0 = no growth, -100 = all killed). Particulars: 10 µM unless noted.
As for `COc1ccc(-c2nc3ccc(-c4nc5ccc(N6CCN(c7ccncc7)CC6)cc5[nH]4)cc3[nH]2)cc1OC`, the growth was 11.6%.

Take `O=C1/C(=C/c2cn(-c3ccccc3)nc2-c2ccccc2)SC(=S)N1CCc1ccccc1`: the growth was 113%. For `CCCN1CCN(c2ccc3nc(-c4ccc5nc(-c6ccc(OCC)cc6)[nH]c5c4)[nH]c3c2)CC1`, the growth is 39.7%. As to `COc1cccc(-c2nc3sccn3c2-c2ccnc(NCCCNS(=O)(=O)c3cccc(F)c3)c2)c1`, the growth was 20.6%.

For the compound `Cn1c(=O)c2c(nc3n(-c4ccc(Cl)cc4Cl)c(Sc4nc(-c5ccccc5)c(C#N)c(=O)[nH]4)cn23)n(C)c1=O`, the growth was 99.9%.

Take `O=C(/C=C/c1ccccc1)c1ccc(O)c(CN2CCN(c3cc4c(cc3F)c(=O)c(C(=O)O)cn4C3CC3)CC2)c1`: the growth was 31.7%. With `C=CC(=O)Nc1cccc(-c2nc(SC)nc(Nc3ccccc3OC)c2C#N)c1` the figure was 57.5%.

As to `COc1cccc(-c2nc3sccn3c2-c2ccnc(NCCNS(=O)(=O)c3ccc(F)cc3)c2)c1`, the growth was 40%. For the compound `COc1cc2nc(N3CCCC3)nc(NCc3ccccc3)c2cc1OC`, the growth was -46.6% (active). As for `N#Cc1c(-c2ccc(Cl)cc2)nc(N/N=C/c2cccc(Br)c2)nc1N1CCOCC1`, the growth was 71.6%. With `CSc1nc(-c2cccc(NC(=O)CCl)c2)c(C#N)c(=O)n1C` the figure was 63.5%; with `C=CC(=O)Nc1cccc(-c2nc(SC)nc(NCCc3ccc(OC)c(OC)c3)c2C#N)c1`, 29.7%; with `O=C(/C=C/c1cccc([N+](=O)[O-])c1)c1ccc(O)c(CN2CCN(c3cc4c(cc3F)c(=O)c(C(=O)O)cn4C3CC3)CC2)c1`, 63.1%.
